Test results: the supplement of paper PMC10646978
± gives the standard deviation.

Columns and labels:
Details in all cases: modulator concentration 10 µM
[1] = test system: RAW-Dual (murine macrophage reporter line); assay: NF-kB reporter (SEAP) activity fold change vs agonist alone; higher = enhanced NF-kB activity
Summary of the method: (§1)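 In 384-well plates holding 50 000 RAW-Dual murine macrophage reporter cells per well, compound at 10 μM final was pre-incubated for 1 hour at 37 °C, after which a PRR agonist was added overnight. Supernatant SEAP read with QUANTI-Blue at 620 nm absorbance reported NF-κB, and Lucia luciferase read with QUANTI-Luc luminescence reported IRF. Fold change values come from dividing each reporter signal by the mean of agonist-only control wells on the same plate, averaged over replicate plates with propagated errors.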

[2] = test system: RAW-Dual (murine macrophage reporter line); assay: IRF reporter (Lucia luciferase) activity fold change vs agonist alone; higher = enhanced IRF activity
Summary of the method: as §1

[3] = test system: RAW-Dual (murine macrophage reporter line); assay: viability score (confluency relative to resting cells, overnight) (fraction); higher = more viable, active = viable (0.7 or more)
Summary of the method: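 RAW-Dual macrophages in 384-well plates were treated overnight with compound at 10 μM final. IncuCyte imaging recorded confluency, and IncuCyte software built two confluency masks across every imaged well. The viability score expresses confluency relative to resting cells and was judged against a cutoff, which a compound met only if both masks exceeded 70% of resting cells.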

[4] = agonist: CpG ODN 1826 0.5 ug/mL

SMILES	NF-kB reporter [1, 4]	NF-kB reporter ([1]; agonist: LPS 0.1 ug/mL)	NF-kB reporter ([1]; agonist: MPLA […])	IRF reporter ([2]; agonist: 3'3'-cGAMP 10 ug/mL)	IRF reporter ([2]; agonist: LPS 0.1 ug/mL)	IRF reporter ([2]; agonist: MPLA […])	viability score [3]
CCCCCOC(=O)CSc1nnc(-c2ccc(Cl)cc2Cl)o1	0.957 ± 0.076	0.981 ± 0.083	0.99 ± 0.048	1.07 ± 0.23	1.04 ± 0.051	1.02 ± 0.14	1 (active)
Cc1n[nH]c(C)c1CCC(=O)NC1CCC(F)(F)CC1	0.921 ± 0.068	1.04 ± 0.12	0.879 ± 0.048	0.955 ± 0.062	1.18 ± 0.094	1.03 ± 0.28	1.02 (active)
Cc1ccc2[nH]c3nc(NN)nnc3c2c1	1.03 ± 0.079	0.929 ± 0.077	0.967 ± 0.024	0.913 ± 0.05	0.998 ± 0.077	0.836 ± 0.071	1 (active)
COc1ccc(C2=CC(=Cc3cccc(OC)c3OC)C(=O)O2)c(OC)c1	1.21 ± 0.3	1.06 ± 0.1	1.07 ± 0.086	1.04 ± 0.028	1.27 ± 0.18	1.16 ± 0.14	1 (active)
CCN1C(C)=C(C(=O)OC)C(c2ccc([N+](=O)[O-])cc2)C(C(=O)OC)=C1C	1.17 ± 0.11	0.868 ± 0.079	0.991 ± 0.049	0.981 ± 0.037	0.954 ± 0.044	0.961 ± 0.1	0.994 (active)
CCNC1(C(N)=O)CCN(c2ncnc3c2nc(-c2ccccc2Cl)n3-c2ccc(Cl)cc2)CC1.Cl	1.24 ± 0.11	0.479 ± 0.038	0.674 ± 0.036	0.19 ± 0.0086	0.464 ± 0.13	0.484 ± 0.12	0.688 (inactive)
N=C1NC(=O)C(=Cc2ccc(-c3cccc(Cl)c3)o2)S1	0.688 ± 0.091	0.695 ± 0.048	1.77 ± 0.11	1.39 ± 0.11	1.17 ± 0.14	2.82 ± 0.65	0.932 (active)
COc1ccc(-c2nc3c4cnn(-c5ccc(C)cc5C)c4ncn3n2)c(O)c1	1.03 ± 0.058	1.1 ± 0.086	0.991 ± 0.11	1.05 ± 0.059	1.25 ± 0.14	1.09 ± 0.27	1 (active)
Br.O=S(=O)(c1ccc(-c2csc(Nc3ccc(Cl)cc3)n2)cc1)N1CCOCC1	0.997 ± 0.09	1.09 ± 0.071	1.09 ± 0.038	0.907 ± 0.17	1.11 ± 0.046	1.06 ± 0.1	0.995 (active)
C[N+]1(C)CCC(OC(=O)C(O)(c2ccccc2)C2CCCC2)C1 (configuration not stated) [Prestw-746]	0.923 ± 0.061	0.998 ± 0.066	0.943 ± 0.062	0.949 ± 0.031	1.24 ± 0.16	1.13 ± 0.17	1.01 (active)
CN1CCN(c2ccc3nc(-c4c(N)c5c(F)cccc5[nH]c4=O)[nH]c3c2)CC1	0.277 ± 0.1	1.19 ± 0.35	1.39 ± 0.59	0.0238 ± 0.0011	0.491 ± 0.07	0.197 ± 0.015	0.799 (active)
CC(C)(C)C(=O)OCOP(=O)(COCCn1cnc2c(N)ncnc21)OCOC(=O)C(C)(C)C	1.69 ± 0.25	1.36 ± 0.11	1.65 ± 0.1	1.81 ± 0.096	5.89 ± 0.5	3.2 ± 0.43	0.788 (active)
CCn1cc(C(=O)O)c(=O)c2cc(F)c(N3CCN(C)CC3)cc21.CS(=O)(=O)O.O.O	0.788 ± 0.11	1.13 ± 0.13	0.897 ± 0.05	0.863 ± 0.026	1.37 ± 0.12	1.07 ± 0.16	0.991 (active)
CCCCc1nc(Cl)c(CO)n1Cc1ccc(-c2ccccc2-c2nnn[nH]2)cc1 [Prestw-1433]	1.2 ± 0.29	1.08 ± 0.054	1.02 ± 0.065	0.944 ± 0.034	1.29 ± 0.14	1.32 ± 0.19	1 (active)
Nc1ccccc1NC(=O)c1ccc(CNc2nccc(-c3cccnc3)n2)cc1	2.46 ± 0.12	1.73 ± 0.15	2.58 ± 0.15	0.0523 ± 0.0046	0.16 ± 0.016	0.186 ± 0.051	0.56 (inactive)
O=C(O)CCC(=O)Nc1ccc(Br)cc1C(=O)c1ccc(Cl)cc1	0.993 ± 0.08	1.05 ± 0.058	0.951 ± 0.066	0.986 ± 0.031	1.31 ± 0.19	1.08 ± 0.18	1.01 (active)
Cl.O=C1CN2Cc3c(ccc(Cl)c3Cl)NC2=N1	0.954 ± 0.13	0.963 ± 0.17	0.96 ± 0.077	0.959 ± 0.051	1.24 ± 0.29	0.993 ± 0.2	1.01 (active)
Cn1cnc([N+](=O)[O-])c1Sc1ncnc2nc[nH]c12	1.1 ± 0.2	0.844 ± 0.23	0.983 ± 0.077	0.934 ± 0.031	1.2 ± 0.33	0.986 ± 0.23	0.983 (active)
CCOc1ccc(OCCCCOc2cccc(C)c2)cc1	0.961 ± 0.094	1.11 ± 0.074	0.932 ± 0.082	1 ± 0.051	1.27 ± 0.18	1.07 ± 0.068	1.01 (active)
CCC(C(=O)NCc1ccnc(-c2ccncc2)c1)c1ccccc1 (configuration not stated)	1.27 ± 0.09	1.1 ± 0.084	1.12 ± 0.03	0.574 ± 0.029	0.654 ± 0.086	0.545 ± 0.12	0.994 (active)
O=S1(=O)N=C(Oc2ccc3ccccc3c2)c2ccccc21	0.889 ± 0.15	1.23 ± 0.1	1.22 ± 0.21	0.91 ± 0.063	0.942 ± 0.14	0.991 ± 0.11	0.992 (active)
NS(=O)(=O)c1cc(Cl)c(Cl)c(S(N)(=O)=O)c1 [Prestw-809]	1.15 ± 0.13	1.02 ± 0.083	0.953 ± 0.046	0.916 ± 0.067	0.92 ± 0.093	0.911 ± 0.16	1 (active)
CC1CC(OC(=O)C(O)c2ccccc2)CC(C)(C)C1 (configuration not stated)	0.872 ± 0.037	1.02 ± 0.11	1.11 ± 0.18	1 ± 0.051	1.25 ± 0.25	1.48 ± 0.5	1.01 (active)
CC(C)Cn1cc(Cl)c(=O)n(CC(C)C)c1=O	1.12 ± 0.068	1 ± 0.11	1.01 ± 0.056	1.03 ± 0.037	1 ± 0.066	0.991 ± 0.19	0.996 (active)
CCN[C@H]1CN(CCCOC)S(=O)(=O)c2sc(S(N)(=O)=O)cc21	1.01 ± 0.12	1.04 ± 0.059	0.975 ± 0.05	1.03 ± 0.067	0.913 ± 0.042	1 ± 0.12	1 (active)
Cc1occc1C(=O)NN=Cc1cc([N+](=O)[O-])ccc1O	1.12 ± 0.11	0.959 ± 0.12	1.16 ± 0.079	0.681 ± 0.096	1.23 ± 0.095	1.27 ± 0.28	0.997 (active)
